Laboratory results published in PubChem BioAssay (NCI).
The panel holds about 79,000 compounds, 15% with a hit somewhere; the sample as a whole holds those more often. Rule as the data show it: active = growth inhibition above about 70%; inactive = the rest.

Assays:
[1] = NCI Yeast Anticancer Drug Screen. Data for the rad50 strain (AID 155);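 also: 0% = growth of vehicle-only cultures of the same strain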; conditions: S. cerevisiae rad50 strain growth inhibition; at 50.0 µM; active compounds read high
In short: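 Growth of the mutant yeast was measured after compound exposure and referenced to vehicle-treated cultures.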

[2] = NCI Yeast Anticancer Drug Screen. Data for the mec2-1 strain (AID 157); conditions: S. cerevisiae mec2-1 strain, at 50.0 µM, active compounds read high
In short: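 Vehicle-treated cultures served as reference for growth inhibition of compound-exposed mec2-1 yeast.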

[3] = NCI Yeast Anticancer Drug Screen. Data for the sgs1 mgt1 strain (AID 161);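 also: 0% = growth of cultures given vehicle only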; conditions: S. cerevisiae sgs1 mgt1 strain, at 50.0 µM, active compounds read high
In short: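 Inhibition of yeast growth, normalised to vehicle-treated controls, is reported for a strain bearing genetic alterations in DNA damage repair.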

[4] = NCI Yeast Anticancer Drug Screen. Data for the cln2 rad14 strain (AID 165);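 also: 0% = growth equal to vehicle treated cultures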; conditions: S. cerevisiae cln2 rad14 strain, at 50.0 µM, active compounds read high
In short: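 Each compound was tested on cln2 rad14 yeast. Inhibition of growth was calculated against vehicle-exposed controls.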

[5] = NCI Yeast Anticancer Drug Screen. Data for the bub3 strain (AID 167); conditions: S. cerevisiae bub3 mutant strain, at 50.0 µM, active compounds read high
In short: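 Whole-cell yeast assay. The mutant strain was incubated with compounds, and growth inhibition was determined by comparison with vehicle-treated cells.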

[6] = NCI Yeast Anticancer Drug Screen. Data for the mlh1 rad18 strain (AID 175); conditions: S. cerevisiae mlh1 rad18 strain growth inhibition; at 50.0 µM; active compounds read high
In short: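 Vehicle-treated cultures served as the reference for growth inhibition in a yeast strain carrying DNA damage repair alterations exposed to each compound.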

Measured: growth inhibition

Nc1ncnc2c1N=C(c1ccccc1)CC(c1ccccc1)N2 (stereo not given)
inactive: [1] -8.75% | [2] -5.15% | [3] -4.15% | [4] 3.15% | [5] -35.4% | [6] 2.6%

CCCCCCCCCCCCCCCCCCNC(=S)N(C)C
inactive: [1] 18.8% | [2] 0.2% | [3] 8.1% | [4] 1.25% | [5] 38.6% | [6] 5.05%

CC1CCc2c(nc(C#N)c(=N)n2O)C1 (stereo not given)
inactive: [1] 8.25% | [2] -3.2% | [3] 6.8% | [4] -40.2% | [5] -12.2% | [6] -6.75%

COc1ccc(C(=O)C(CN(C)C)CN(C)C)cc1OC
inactive: [1] 30.6% | [2] 9.55% | [3] -14.1% | [4] -5.9% | [5] -11.7% | [6] -18.4%

CN(C)C(=O)Nc1cccc2c(NC(=O)N(C)C)cccc12
inactive: [1] -1.4% | [2] 4.4% | [3] 10.7% | [4] 11.9% | [5] -4.45% | [6] -1.55%

CC(=O)c1ccc2ccccc2c1
inactive: [1] 24.4% | [2] 7.8% | [3] 4.3% | [4] 2.75% | [5] -0.1% | [6] 16.2%

O=[N+]([O-])c1ccc(COP(=O)(O)OCc2ccc([N+](=O)[O-])cc2)cc1
inactive: [1] -1.5% | [2] 10.9% | [3] 13.1% | [4] -9.55% | [5] 11.2% | [6] 15.4%

NC(=O)c1cn(C2OC(CO)C(O)C2O)c(=O)[nH]c1=O (stereo not given)
inactive: [1] 14.2% | [2] -8.8% | [3] -0.1% | [4] 18.8% | [5] -12.7% | [6] -5.25%

CN(C)c1ccc(N=C(C#CC#Cc2ccccc2)c2ccccc2)cc1
inactive: [1] 3.85% | [2] -4% | [3] 7.55% | [4] -42.4% | [5] -19.4% | [6] 24.8%

Nc1ncnc2c1ncn2C1CC(O)C(COP(=O)(O)O)O1 (stereo not given)
inactive: [1] 0.15% | [2] -4.65% | [3] 0.85% | [4] -23.4% | [5] 0.45% | [6] 4.7%

C=C(C)[C@@H]1CC=C(CO)CC1
inactive: [1] 15.7% | [2] -1.95% | [3] 0.45% | [4] 22.1% | [5] 28.3% | [6] 8.4%

Cc1cc2oc(=O)cc(C(=O)O)c2c(=O)o1
inactive: [1] -15.8% | [2] -9.55% | [3] -13.2% | [4] -17.6% | [5] -8.85% | [6] -16.1%

CC(=O)Nc1ccc(N=C2c3ccccc3-c3ccc([N+](=O)[O-])cc32)cc1
inactive: [1] -6.1% | [2] -10.8% | [3] 11.2% | [4] -11.7% | [5] -5.7% | [6] -13.6%

O=C(O)Cc1cccc2c(=O)cc(Cc3ccccc3)oc12
inactive: [1] -13.8% | [2] -16.6% | [3] -11.5% | [4] 6.6% | [5] 20.1% | [6] -15%

c1ccc(C(=C2CCC2)c2c3ccccc3cc3ccccc23)cc1
inactive: [1] -10.1% | [2] 9.4% | [3] -7% | [4] 5.8% | [5] -17.9% | [6] -20.1%

Cc1nc(Nc2ccccc2Cl)sc1C(=O)CC(=O)C(N)=O
inactive: [1] 37.1% | [2] 20.9% | [3] 39.4% | [4] 24.1% | [5] 2.7% | [6] 48.6%

CC(=O)Nc1ccc(C(C#N)C(C#N)c2ccccc2)cc1 (stereo not given)
inactive: [1] -1.5% | [2] 8.75% | [3] -0.1% | [4] -68.3% | [5] 11.8% | [6] -2.55%

CN1OC(CO)CC12C1CC3CC(C1)CC2C3 (stereo not given)
inactive: [1] -41% | [2] -19.1% | [3] -53.5% | [4] -3.4% | [5] -42.7% | [6] -53.8%

Oc1ccccc1C=Nc1ccc(N2CCOCC2)cc1
inactive: [1] 2.65% | [2] -3.7% | [3] 10.1% | [4] -4.2% | [5] 2.05% | [6] -2.35%

O=C1OC(=O)C(c2ccccc2)=C1c1ccccc1
inactive: [1] 10.6% | [2] 5% | [3] 9.55% | [4] -10.8% | [5] 5.95% | [6] 24.9%
